Measured values reported in PubChem BioAssay AID1508645 (National Center for Advancing Translational Sciences (NCATS), 2021).
Results filed as inconclusive are left out. Active and inactive are the calls of the source. The call rests on the fitted dose curve; in most records, active means well fitted cell-killing curve with a large enough effect; inconclusive means small, poorly fitted or top-dose-only effect, or effect the other way; inactive means no such curve, though single readings can be large or run the other way.

experiment: Cell viability assay in S16 Pmp22-HiBiT cells; settings: S16 Schwann Pmp22-HiBiT viability, CellTiter-Glo, 24 h; series mostly up to 27.9 µM; activity change, negative = cytotoxicity: at the top concentration
From the text: Assay Provider: Jim Inglese Ph.D. National Center for Advancing Translational Science, National Institutes of Health, Rockville, MD CMT is a heterogeneous group of neurological disorders that affect approximately 1 in 2,500 people. In particular, the most common form of CMT, CMT1A is genetically linked to the duplication of the PMP22 gene which leads to Schwann cell overexpression, thus manifesting itself as a typical case of dose-sensitive diseases. To identify small molecule compounds that can mediate the expression of PMP22 we developed a phenotypic assay screening strategy by utilizing genome editing techniques to construct Schwann cell lines containing novel reporter technology to monitor the transcriptional or translational regulation of PMP22. For high sensitivity we use a bioluminescent reporter system embedded in the 3' UTR of the PMP22 gene (S16(c9) Pmp22-F2sN) to identify compounds that inhibit gene expression. […] We can further discriminate the effect of all transcriptionally active molecules on PMP22 translation or stability with an assay that incorporates a short NLuc peptide (HiBiT) at the C-terminus of expressed PMP22 (S16(f8) PMP22-HiBiT) allowing alpha complementation and luminescence detection of membrane-associated PMP22 protein. These assays were screened against the NCATS Sytravon Library Collection. Miniaturization of these assays to 1536-well plate format for quantitative high throughput screening (qHTS) yielded rich data sets immediately from the qHTS assay (S16(c9) Pmp22-F2sN), when compared with data from a cell viability assay (Cell TiterGlo) to identify compounds that decreased the output signals through cellular toxicity to streamline the selection process of actives for subsequent characterization using the HiBiT assay (S16(f8) PMP22-HiBiT).
Cell viability assay in S16 Pmp22-HiBiT cells PROTOCOL TABLE (format as described by Inglese J, Shamu CE and Guy RK. 2007) SEQUENCE No. (e.g., 1, 2, 3, etc.); PARAMETER (e.g., Cells, Incubation, Reagent, etc.); VALUE and DESCRIPTION. 1. Cells. Add 500-1,000 cells in 4 uL in growth media (DMEM High Glucose, No Phenol Red media + 10% heat-inactivated FBS + 1% Pen/Strep supplemented media) per well into Greiner 1536-well white/solid bottom high base, TC-treated plates. 2. Compounds. Library compounds and controls added at 23nL per well, transferred by Pin Tool. 3. Incubation. Incubate plates at 37C, 5% CO2, 95% RH for 24 h. 4. Reagent. Add 3uL CellTiter-Glo per well of Greiner 1536-well plates. 5. Incubation. Incubate plates at room temperature for 15 min., protect from light. 6. Detector. Luminescence measured using CCD-based camera (Viewlux). NOTES (numbers refer to Sequence numbers above; values are from representative experiments) 6. Luminescence Read: Clear filter; Exposure = 1 sec, Gain = High, Speed = Slow, Binning = 2X REFERENCES: 1. Inglese J, Shamu CE and Guy RK, Reporting data from high throughput screening of small molecule libraries, Nature Chemical Biology, 2007, 3(8): 438-441. doi.org/10.1038/nchembio0807-438 2. Yasgar A, Shinn P, Jadhav A, Auld DS, Michael S, Zheng W, Austin CP, Inglese J and Simeonov A, Compound Management for Quantitative High-Throughput Screening. J. Assoc. Lab. Auto., 2008, 13: 79-89. doi: 10.1016/j.jala.2007.12.004

| SMILES | activity change, negative = cytotoxicity | Potency |
| --- | --- | --- |
| COC(=O)c1c(-c2ccc(Cl)cc2)noc1N1CCN(c2ccccc2OC)CC1 | 4.08% (inactive) | – |
| Cc1ccc(CNC(=O)c2ccc(Nc3nc4ccccc4n4nnnc34)cc2)cc1 | -11.3% (inactive) | – |
| COc1ccc(NC(=O)c2nc(S(=O)(=O)Cc3ccc(C)cc3)ncc2Cl)cc1 | – | 8.13 µM (active) |
| CCC(=O)C1=C(c2cccc([N+](=O)[O-])c2)N(C(=O)CC)n2c(nnc2-c2ccccc2)S1 | 2.29% (inactive) | – |
